In all, about 10,000 compounds went through this assay and about 320 (3.2%) were called active. Rule as the data show it: active = CPE inhibition mostly above about 9.1% (no sharp cut-off); inactive = mostly below about 7.2%. What follows is part of a selection rich in actives, with near analogues and random picks from the rest.
Test: Dengue virus cytopathic effect inhibitors, cell-based, CPE readout, HTS (AID 540333)
Settings: Dengue virus CPE inhibition in host cells, at 20 µM; hits give high values

SMILES | CPE inhibition
Cc1cc(C)n(C(=O)c2ccc([N+](=O)[O-])cc2[N+](=O)[O-])n1 | 0.325% (inactive)
Cc1ccc(CNC(=O)c2cc(-c3ccccc3)nn2CC2CC(c3cccnc3)=NO2)cc1 (stereo unspecified) | inactive
COc1cccc(/C=C(/C(=O)OCC(=O)NC2CCCC(C)C2C)c2ccccc2)c1 (stereo unspecified) | 28.3% (active)
Cc1ccc(CN2C(=O)C(CC(C)C)Nc3ncnc(N4CCN(c5ccccn5)CC4)c32)cc1 (stereo unspecified) | 2.52% (inactive)
COc1ccc(/C=C/c2nnc(NC(=O)CSc3ccc(Cl)cc3)s2)cc1 | 12.2% (active)
NC(=O)CSc1nc2c(c(=O)n1-c1ccccc1)C1(CCCCC1)Cc1ccccc1-2 | 13.4% (active)
CCC(=O)N/N=C(\C)CC(=O)Nc1ccc(Cl)cc1 | 0.01% (inactive)
COc1ccc([C@@H]2[C@@H]3C(=O)N(C(C)(C)C)C(=O)[C@@H]3[C@]3(C)C(=O)N(c4ccc(C)cc4)C(=O)N23)cc1 | inactive
COc1ccc(NC(=O)CN2C(=O)C(c3ccccc3)=NC23CCCCCC3)cc1 | 5.39% (inactive)
CCC(=O)N1N=C(c2ccc(C)o2)CC1c1ccc(Br)cc1 (stereo unspecified) | inactive
CC(C)Sc1nnc(CNC(=O)C23CC4CC(CC(C4)C2)C3)n1Cc1ccccc1 | 14.9% (active)
O=C(NCCCN1CCOCC1)c1onc(CSc2ccccc2)c1C(=O)NCCCN1CCOCC1 | inactive
O=C(O)c1cccc2c1C(=O)c1ccc(-c3ccc(F)cc3F)cc1S2(=O)=O | 1.88% (inactive)
CC(C)(C)[C@@H]1CCC(=O)N(CC[C@H](Sc2ccccc2)c2ccccc2)CC1 | 1.54% (inactive)
CCOC(=O)c1c(NC(=S)Nc2ccc(OC)cc2)sc2c1CCC2 | inactive
CNC(=O)CSc1nnc(SCCC(=O)O)s1 | 0.415% (inactive)
COc1cccc(NC(=S)NCCN2CCOCC2)c1 | inactive
COc1ccc(NC(=O)CCC(=O)OCc2ccc(Br)cc2)cc1 | 0.265% (inactive)
Cc1cccc(Oc2nc(CN3CCOCC3)nc3sc4c(c23)CCCC4)c1 | 15.4% (active)
COc1ccc(CN(C)C2c3ccccc3-c3ccccc32)cc1 | 1.16% (inactive)
N#Cc1c(-c2ccccc2)nc(SCC(=O)Nc2ccccc2)[nH]c1=O | inactive
Cc1ccc(-c2cc(C(F)(F)F)c(C#N)c(=O)[nH]2)cc1 | 0.3% (inactive)
Cc1ccc(NC(=S)NCCc2ccc(S(N)(=O)=O)cc2)cc1C | inactive
O=C(CNC(=O)c1cccc(Cl)c1)N/N=C/C=C/c1ccccc1 | 0.175% (inactive)
O=C(Nc1ccc(Cl)c(C(F)(F)F)c1)[C@@H]1CC=C[C@@H]2CCN(Cc3ccc(Cl)c(Cl)c3)C(=O)[C@@H]21 | 9.69% (inactive)
CC1CCN(C(=O)CCc2ccc(Oc3cc([N+](=O)[O-])cc([N+](=O)[O-])c3)cc2)CC1 | 6.92% (inactive)

From PubChem BioAssay AID540333 (Southern Research Specialized Biocontainment Screening …, 2011)
